Out of some 1,500 compounds screened, about 460 (31%) were called active. About 1% were inconclusive and are not listed. Not all results are given here. Results with a measured potency or affinity are listed apart. A number with no mark means an inactive call.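 The calls were made as follows: active = curve reaches 40% activation over neutral controls at an AC40 no higher than the top valid tested concentration; inconclusive = no clear call, values can overlap the other calls; inactive = signal moving opposite to the expected increase, and the rest.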
Assay: GLuc-reported insulin release enhancers, glucose-stimulated beta cells – cell-based, INS-1E, Gaussia luciferase, luminescence, cherry-pick, set 2, dose response (AID 977607);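 also: 0% = median of the plate neutral control wells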
Conditions: INS-1E GLuc insulin secretion reporter, 2-3 h, hits give high values; at 35 µM, 100% = signal doubled over neutral wells unless noted

SMILES	max activation
COc1ccc(CCNC(=O)CCn2c(=O)c3ccccc3n(CC(=O)NCC3CCCO3)c2=O)cc1OC (stereo unspecified)	20.3% [at 0.135 µM, 100% = signal doubled over neutral wells]
CCN(CC)C(=O)Cn1c(=O)oc2ccccc21	-21.2%
Cc1nccn1-c1ncnc2sc3c(c12)CCCC3	-26.7% [at 0.046 µM, 100% = signal doubled over neutral wells]
CCOC(=O)N1CCN(C(=O)COc2ccccc2OC)CC1	19.9% [at 11 µM, 100% = signal doubled over neutral wells]
COc1ccc(/C=N/NC(=O)CN(C2=NS(=O)(=O)c3ccccc32)c2ccccc2)cc1OC	23.5%
C=CCc1ccc(OCCOc2ccc(/C=N/n3cnnc3)cc2OCC)c(OC)c1	-24.1% [at 0.046 µM, 100% = signal doubled over neutral wells]
COc1ccc(/C=N/NS(=O)(=O)c2ccccc2)cc1OC	16.8%
Cc1cc(C)c2c(C)nn(C3CCCCC3)c2n1	20.5%
CSc1ccc(C(=O)C2CCCN(C(=O)c3ccc4c(c3)no[n+]4[O-])C2)cc1 (stereo unspecified)	-36.5%
CCOc1ccc(-c2nc(CSc3nnc(N)s3)cs2)cc1OC	23.2%
COc1ccc(-c2nc(C(=O)O)cs2)cc1OC	28.2% [at 0.42 µM, 100% = signal doubled over neutral wells]
C=CCn1cnc2scc(-c3ccc(OC)cc3)c2c1=O	-14.9% [at 1.2 µM, 100% = signal doubled over neutral wells]
COc1ccc(C(=O)O/N=C(\N)c2ccc(OC)c(OC)c2)cc1	-23.3% [at 0.135 µM, 100% = signal doubled over neutral wells]
COc1ccc(CC(=O)O/N=C(\N)c2ccccc2)cc1OC	-13.5% [at 0.005 µM, 100% = signal doubled over neutral wells]
COc1ccc(OCC(=O)NNC(=O)Cn2c(=O)cnc3ccccc32)cc1	-15.3% [at 1.2 µM, 100% = signal doubled over neutral wells]
CC(=O)NCCc1nc2ccccc2n1CCOc1cccc(C)c1	-27.1%
O=C(c1ccccc1)c1ccc2ccccc2n1	-22.9% [at 0.0016 µM, 100% = signal doubled over neutral wells]
O=C(Nc1ccccc1Oc1ccsc1C(=O)O)c1ccccc1F	23.2% [at 0.42 µM, 100% = signal doubled over neutral wells]

SMILES	max activation
Cc1cc(C)cc(C(=O)NC(=S)Nc2ccc(-c3cc4ccccc4oc3=O)cc2)c1	14.9%
O=C(NCC1CCCO1)C1CCC(N2C(=O)c3ccccc3C2=O)CC1 (stereo unspecified)	17.8% [at 11 µM, 100% = signal doubled over neutral wells]
CC1CCN(C(=O)c2cccc(S(=O)(=O)N3CCN(c4ccccc4)CC3)c2)CC1	35.2% [at 0.0016 µM, 100% = signal doubled over neutral wells]
CN1CCN(NC(=O)c2cccc(S(=O)(=O)N3CCCCCC3)c2)CC1	33% [at 1.2 µM, 100% = signal doubled over neutral wells]
CN(Cc1ccccc1)C(=S)NC(=O)c1ccc(-c2ccccc2)cc1	-29.1% [at 3.8 µM, 100% = signal doubled over neutral wells]
COc1cc(NC(=O)c2c(-c3ccccc3Cl)noc2C)c2ncccc2c1	-28.8% [at 11 µM, 100% = signal doubled over neutral wells]
Cc1cccnc1NC(=O)c1ccc(S(=O)(=O)N2CCCCC2)cc1	-21.1% [at 3.8 µM, 100% = signal doubled over neutral wells]
CC1CC(C)CN(CC(O)COCc2ccccc2F)C1 (stereo unspecified)	-21.2% [at 0.0016 µM, 100% = signal doubled over neutral wells]
COc1ccc(OC)c(N(CC(=O)NN=C2CCN(C)CC2)S(=O)(=O)c2ccccc2)c1	-25.4% [at 0.135 µM, 100% = signal doubled over neutral wells]
CC(NC(=O)C1CCCN1S(=O)(=O)c1ccc2c(c1)n(C)c(=O)c(=O)n2C)c1ccccc1 (stereo unspecified)	-14.2% [at 0.015 µM, 100% = signal doubled over neutral wells]
c1cc2c(cc1CN1CCN(C3CCCCCC3)CC1)OCO2	-12.6% [at 0.135 µM, 100% = signal doubled over neutral wells]
Cc1cc(S(=O)(=O)NCc2cccnc2)ccc1F	-23% [at 3.8 µM, 100% = signal doubled over neutral wells]
O=C(Nc1nonc1NC(=O)c1cccs1)c1cccs1	-48.2%
COC(=O)c1sc2ccccc2c1NC(=O)c1cccs1	-14.7% [at 0.046 µM, 100% = signal doubled over neutral wells]
Cc1cc(C)nc(NC(=O)c2ccc(Cl)cc2Cl)n1	-21.7% [at 0.135 µM, 100% = signal doubled over neutral wells]
Cc1ccc(NC(=O)c2cccs2)cc1NC(=O)c1ccccc1Cl	18.8% [at 1.2 µM, 100% = signal doubled over neutral wells]
CCCCNC(=O)c1ccccc1NC(=O)C1=C(C)OCCS1	-8.81% [at 0.005 µM, 100% = signal doubled over neutral wells]
CCOC(=O)c1nc(NCc2cccnc2)c2ccccc2n1	-21% [at 1.2 µM, 100% = signal doubled over neutral wells]

From PubChem BioAssay AID977607 (Broad Institute, 2014)
